Experimental data reported in PubChem BioAssay (NCI).
About 83,000 compounds went through this panel and 20% of them were active in at least one assay; those are over-represented in the sample as a whole.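 Results are percent growth after 48 hours of single-concentration exposure. 100 means growth as in untreated cells, lower positive values show inhibition; negative values down to -100 show cell death.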 Values without a mark were called inactive. Active and inactive are the calls of the source. How the source made its calls: active means growth percent below 10; inactive means the rest.

test system: TK-10 renal; assay: NCI-60 one-dose screen, 48 h (100 = growth as untreated, 0 = no growth, -100 = all killed); conditions: 10 µM unless noted

Structure (SMILES) | growth
C#Cc1nc(C(=O)NCCC(=O)Nc2ccc(NC(=O)c3ccc(/C=C/C(=O)c4nccn4C)cc3)cc2)cs1 | 69.9%
CCN(CC)CCn1c2ccc(O)cc2c2sc3cc(OC)ccc3c(=O)c21 | 61.7%
CC1(C)CC[C@]2(C(=O)N3CCOCC3)CC[C@]3(C)C(=CC[C@@H]4[C@@]5(C)C/C(=C/c6ccccn6)C(=O)C(C)(C)[C@@H]5CC[C@]43C)[C@@H]2C1 | 70.2%
Cc1nc(-c2ccccc2O)ccc1C(=O)N=Nc1c(O)[nH]c2ccc(Br)cc12 | 167%
O=C(CCn1c[n+](CC(=O)c2ccc(-c3ccccc3)cc2)c2ccccc21)Nc1cccc2cccnc12 | 97.5%
COC(=O)c1[nH]nc2c1C1(C(=O)c3cccc4cccc1c34)C(C#N)=C(N)O2 (centres undefined) | 122%
N=c1c2cc(-c3ccccc3)oc2ncn1/N=C/c1ccc(Cl)cc1 | 112%
Cc1ccc(-n2c(/C=C3\C(=O)Nc4ccccc43)ccc2CO)cc1 | 118%
CC(=O)N(C)C1CCc2c(sc(NC(=O)c3ccc(C(C)(C)C)cc3)c2C(N)=O)C1 (centres undefined) | 106%
CC1(C)[C@@H](O)CC[C@]2(C)[C@H]3CC[C@@H]4[C@H]5[C@H](C(=O)/C=C\c6ccc([N+](=O)[O-])cc6)CC[C@]5(O)CC[C@@]4(C)[C@]3(C)CC[C@@H]12 | 123%
Cc1ccc(NC(=O)CNc2cc(C(N)=O)cc(F)c2C)c(Cl)c1 | 102%
COc1ccc(N2CCN(C3=C(Cl)C(=O)C(C)=C(C)C3=O)CC2)cc1 | 123%
CN1CCN(c2ccc(/C=N/Nc3nc4ccccc4c(=O)n3-c3ccccc3)cc2)CC1 | 91.3%
COc1cc(-c2nc3sccn3c2-c2ccnc(S(C)(=O)=O)n2)ccc1F | 120%
Cc1ccc2c(c1)Oc1nc(N)c(C#N)c(N)c1C2Sc1ccc(F)cc1 (centres undefined) | -98.8% (active)
CCCn1cnc2c(c1=N)C(c1ccc(F)cc1)c1sc3c(C)cccc3c1O2 (centres undefined) | 70.9%
COc1ccc(Cn2cc3c(c2-c2cc(OC)c(OC)c(OC)c2)CCc2c(CN4CCCC4)noc2-3)cc1 | 69.6%
CC1=N[C@@H]2CN(C(=O)OC(C)(C)C)C[C@@H]2n2c1cc1ccccc1c2=O | 123%
COc1cc(OC)cc(C(=O)Nc2cccc(C#Cc3cccc4[nH]nc(N)c34)c2)c1 | 54.3%
COc1ccccc1-n1cc(C#N)c(N)c1C(=O)c1ccc(Br)cc1 | 111%
CS(=O)(=O)Nc1cc(-c2ccc3ncc(C#N)c(NCc4cccc(F)c4)c3c2)cnc1Cl | -11% (active)
CC[C@H](CO)Nc1ccc2ncc(C#Cc3cncc(C(=O)Nc4ccc(CN5CCN(C)CC5)c(C(F)(F)F)c4)c3)n2n1 | -57% (active)
COc1cc(-c2nc(SCCC(C)C)nc(NNC(=O)c3ccncc3)c2C#N)cc(OC)c1OC | 52.8%
CCCCCc1ccc(S(=O)(=O)Nc2cc(-c3csc(NC(=O)CN4CCN(CCO)CC4)n3)ccc2OC)cc1 | 104%
CCCn1cnc2c(c1=N)C(c1ccc(OC)cc1)c1sc3c(CC)cccc3c1O2 (centres undefined) | 74.6%
C#Cc1ccc(C(=O)NCc2ccc(/C=C/C(=O)c3nccn3C)cc2)cc1 | 45.1%

test system: ACHN renal; assay: as above; conditions: 10 µM unless noted

Structure (SMILES) | growth
NS(=O)(=O)c1ccc(Nc2nc(N/N=C/c3c[nH]c4ccccc34)nc(Nc3ccccc3)n2)cc1 | 81.2%
CCc1cccc2c3c(sc12)C(c1ccc(OC)cc1)C(C#N)=C(/N=C/c1ccc(Cl)cc1)O3 (centres undefined) | 43%
Cn1ccnc1C(=O)/C=C/c1ccc(CNC(=O)c2ccc(F)cc2)cc1 | 43.4%
N#Cc1cccc(NC(=O)c2cc(-c3ccc(F)cc3F)ccc2O)c1 | 5.79% (active)
O=S(=O)(NCCCNc1nccc(-c2[nH]c(-c3ccccc3)nc2-c2ccc(Cl)c(O)c2)n1)c1cccc2ccccc12 | 19.6%
CC1(C)[C@@H](O)CC[C@]2(C)[C@H]3CC[C@@H]4[C@H]5[C@H](C(=O)/C=C\c6ccncc6)CC[C@]5(O)CC[C@@]4(C)[C@]3(C)CC[C@@H]12 | 52.5%
CS(=O)(=O)Nc1cc(-c2ccc3ncc(C#N)c(N[C@H](CO)c4ccccc4)c3c2)cnc1Cl | 81.4%
O=C(CSc1nc2ccccc2c(=O)n1-c1ccccc1)Nc1ccc(-c2nc3ccc([N+](=O)[O-])cc3[nH]2)cc1 | 88.2%
Oc1cccc2ccc(-c3nnc(SCc4ccc(O)c5ncccc45)n3-c3ccccc3)nc12 | 7.49% (active)
C=CCn1c(SCC(=O)Nc2ccc(C(=O)/C=C/c3ccc(C)cc3)cc2)nnc1-c1c[nH]c2ccccc12 | 83.4%
C[C@@H](Nc1c(C#N)cnc2ccc(-c3cnc(Cl)c(NS(C)(=O)=O)c3)cc12)c1ccccc1 | 8.09% (active)
CCN(CC)c1ccc(NC2=C(Cl)C(=O)c3nc(C)ccc3C2=O)cc1 | -61.2% (active)
C#Cc1nc(C(=O)NCCC(=O)Nc2ccc(NC(=O)c3ccc(/C=C/C(=O)c4nccn4C)cc3)cc2)cs1 | -67.5% (active)
CCN(CC)CCn1c2ccc(O)cc2c2sc3cc(OC)ccc3c(=O)c21 | 12.4%
CC1(C)CC[C@]2(C(=O)N3CCOCC3)CC[C@]3(C)C(=CC[C@@H]4[C@@]5(C)C/C(=C/c6ccccn6)C(=O)C(C)(C)[C@@H]5CC[C@]43C)[C@@H]2C1 | 76.9%
Cc1nc(-c2ccccc2O)ccc1C(=O)N=Nc1c(O)[nH]c2ccc(Br)cc12 | 91.5%
O=C(CCn1c[n+](CC(=O)c2ccc(-c3ccccc3)cc2)c2ccccc21)Nc1cccc2cccnc12 | 103%
COC(=O)c1[nH]nc2c1C1(C(=O)c3cccc4cccc1c34)C(C#N)=C(N)O2 (centres undefined) | 99.6%
N=c1c2cc(-c3ccccc3)oc2ncn1/N=C/c1ccc(Cl)cc1 | 34.3%

Structure (SMILES) | growth
Cc1ccc(-n2c(/C=C3\C(=O)Nc4ccccc43)ccc2CO)cc1 | 76.5%
CC(=O)N(C)C1CCc2c(sc(NC(=O)c3ccc(C(C)(C)C)cc3)c2C(N)=O)C1 (centres undefined) | 97.7%
CC1(C)[C@@H](O)CC[C@]2(C)[C@H]3CC[C@@H]4[C@H]5[C@H](C(=O)/C=C\c6ccc([N+](=O)[O-])cc6)CC[C@]5(O)CC[C@@]4(C)[C@]3(C)CC[C@@H]12 | 45.5%
Cc1ccc(NC(=O)CNc2cc(C(N)=O)cc(F)c2C)c(Cl)c1 | 88.9%
COc1ccc(N2CCN(C3=C(Cl)C(=O)C(C)=C(C)C3=O)CC2)cc1 | 104%
CN1CCN(c2ccc(/C=N/Nc3nc4ccccc4c(=O)n3-c3ccccc3)cc2)CC1 | 108%
COc1cc(-c2nc3sccn3c2-c2ccnc(S(C)(=O)=O)n2)ccc1F | 90.4%
Cc1ccc2c(c1)Oc1nc(N)c(C#N)c(N)c1C2Sc1ccc(F)cc1 (centres undefined) | -100% (active)
CCCn1cnc2c(c1=N)C(c1ccc(F)cc1)c1sc3c(C)cccc3c1O2 (centres undefined) | 35.5%
COc1ccc(Cn2cc3c(c2-c2cc(OC)c(OC)c(OC)c2)CCc2c(CN4CCCC4)noc2-3)cc1 | 45.7%
CC1=N[C@@H]2CN(C(=O)OC(C)(C)C)C[C@@H]2n2c1cc1ccccc1c2=O | 92.6%
COc1cc(OC)cc(C(=O)Nc2cccc(C#Cc3cccc4[nH]nc(N)c34)c2)c1 | 35.4%
COc1ccccc1-n1cc(C#N)c(N)c1C(=O)c1ccc(Br)cc1 | 98.9%
CS(=O)(=O)Nc1cc(-c2ccc3ncc(C#N)c(NCc4cccc(F)c4)c3c2)cnc1Cl | 10.1%
CC[C@H](CO)Nc1ccc2ncc(C#Cc3cncc(C(=O)Nc4ccc(CN5CCN(C)CC5)c(C(F)(F)F)c4)c3)n2n1 | -98.6% (active)
COc1cc(-c2nc(SCCC(C)C)nc(NNC(=O)c3ccncc3)c2C#N)cc(OC)c1OC | 23%
CCCCCc1ccc(S(=O)(=O)Nc2cc(-c3csc(NC(=O)CN4CCN(CCO)CC4)n3)ccc2OC)cc1 | 65.6%
CCCn1cnc2c(c1=N)C(c1ccc(OC)cc1)c1sc3c(CC)cccc3c1O2 (centres undefined) | 35.7%
C#Cc1ccc(C(=O)NCc2ccc(/C=C/C(=O)c3nccn3C)cc2)cc1 | 21.6%
